According to PubChem BioAssay:
The source made the active and inactive calls.

Experiment: forskolin-driven CRE-LacZ activity in PC12 – cell-based, CRE-LacZ reporter, forskolin-stimulated, primary screen (AID 1146);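 also: PC12 cells with 6xCRE LacZ reporter stimulated by forskolin 10 µM; beta-galactosidase reporter signal reflecting CREB driven transcription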
Conditions: luminescence, 4.5 h, higher = more signal, called active from +8 up or from −8 down

z-score, inactive:
CO[C@H]1COC(=O)CC=C[C@H](C)[C@@H](OC)COC(=O)CC=C[C@@H]1C -0.0885
COCCOC(=O)N1C(=O)[C@@]2(c3cc(C#CCCO)ccc31)[C@H](C(=O)N1CCCCCCC1)[C@H]1C(=O)O[C@H](c3ccccc3)[C@H](c3ccccc3)N1[C@@H]2c1ccc(O)cc1 -1.28
Cc1ccc(N2C(=O)c3ccccc3[C@@H](C(=O)NCc3ccccc3)[C@@H]2c2ccc(CO)cc2)nc1 -1.02
CC(=O)NCCCC[C@@H]1NC(=O)[C@@H]2C[C@H](C(=O)NCCCCCNC(=O)CS)[C@H](c3ccc(O)cc3)N2C1=O -1.45
O=C(CS)NCCCCCNC(=O)[C@H]1C[C@H]2C(=O)N3CCC[C@H]3C(=O)N2[C@H]1c1ccc(O)cc1 -1.59
C[C@@H]1CC[C@H]2C(=O)N3CCC[C@H]3C(=O)N2[C@H]1c1ccc(Br)cc1 -0.0739
O=C1O[C@@H](c2ccccc2)[C@@H](c2ccccc2)N2[C@@H](c3ccc(O)cc3)[C@]3(C(=O)Nc4ccc(C#CC5(O)CCCCCC5)cc43)[C@@H](C(=O)Nc3nc4ccccc4s3)[C@H]12 -0.908
C[N+](C)(C)CCCC[C@@H]1NC(=O)[C@H]2C[C@@H](C(=O)NCc3ccc(F)cc3)[C@@H](c3cccc(OCCO)c3)N2C1=O -0.396
CO[C@H]1COC(=O)[C@H](Cc2ccccc2)NC(=O)CC=C[C@@H](C)[C@H](OC)COC(=O)CC=C[C@@H]1C -1.15
COC(=O)c1c(CC[C@@H](CO)NC(=O)N[C@H](Cn2cc(-c3cncn3C)nn2)C(C)C)oc(C(C)=O)c1C(=O)OC -1.4
C=C(COC)/C(=C/C[C@@H](OC(C)=O)c1cccc(OCCO)c1)c1cc(C(=O)OC)ccc1OC -1.89
COCC(=C=CC[C@H](O)c1ccc(OCCO)cc1)C[C@H](O)c1ccccn1 -1.44
CCOC(=O)[C@H]1C/C=C/C[C@H](C(=O)OCC)C(=O)O[C@H]2[C@@H](OC)O[C@H](CO)[C@@H](OC(=O)Nc3ccc(Br)cc3)[C@@H]2OC1=O -1.23
CCN1C(C)=C(C(=O)OC)[C@@H](c2ccccc2)N2C(=O)[C@@]3(C(=O)OC)O[C@@]12[C@@H]1C(=O)N(c2ccccc2)C(=O)[C@@H]13 -1.28
CC(C)N1CC=CC23O[C@@H]4/C=C\CCCOC(=O)C4[C@H]2C(=O)N(CCCCCO)[C@@H]3C1=O (stereo partly specified) 0.392
C=C(COC)/C(=C/C[C@H](OC(C)=O)c1ccc(OCCO)cc1)c1cnc2ccccc2c1 -0.862
COCCOC(=O)N1C(=O)[C@@]2(c3cc(C#CCNC(N)=O)ccc31)[C@H](c1ccc(OCCO)cc1)N1[C@H](c3ccccc3)[C@H](c3ccccc3)OC(=O)[C@H]1[C@@H]2C(=O)N1CCCCCCC1 -1.91
CO[C@H]1COC(=O)[C@@H](OCc2ccccc2)C=C[C@H](C)[C@@H](OC)COC(=O)[C@H](OCc2ccccc2)C=C[C@@H]1C -0.672
NC(=O)NCC#Cc1ccc2c(c1)[C@]1(C(=O)N2)[C@H](C(=O)N2CCCCCCC2)[C@H]2C(=O)O[C@H](c3ccccc3)[C@H](c3ccccc3)N2[C@@H]1c1ccccc1OCCO -1.18
COCCCNC(=O)[C@@]1(Sc2ccc(C)cc2)CC(=O)N(Cc2cc(C(F)(F)F)cc(C(F)(F)F)c2)[C@@H]1c1ccc(CO)cc1I 0.264
C=CCC1=C[C@H]2[C@H]([C@@H]3C=C[C@]2(CC=C)C(=O)[C@]32CO2)[C@@]2(CO2)C1=O 1.62
O=C(NCc1ccccc1)[C@@]1(CCS(=O)(=O)c2ccccc2)COC(c2ccc(OCCCO)cc2)=N1 -2.67
C=CCNC(=O)[C@H]1[C@@H]2C(=O)O[C@@H](c3ccccc3)[C@@H](c3ccccc3)N2[C@@H](c2ccccc2OCCO)[C@]12C(=O)N(C(=O)OCCOC)c1ccc(C#CCNC(N)=O)cc12 0.948
CCCCO[C@H]1C[C@H]2C(Br)=C[C@@]1(CO)C(=O)[C@]21CO1 -0.67
CN1CCC(CCCO)=CC1C1CC1 (stereo unspecified) -1.36
COc1ccc(CCNC(=O)[C@@]2(c3ccc([N+](=O)[O-])cc3)CC(=O)N(C(C)C)[C@@H]2c2ccc(CO)cc2)cc1 -1.25
Cc1ccc(S[C@]2(C(=O)O)CC(=O)N(Cc3ccccc3)[C@@H]2c2ccc(CO)cc2)cc1 -0.84
C=CCc1cccc([C@@H]2[C@@H](C)CC[C@H]3C(=O)N4[C@H](c5cccc(CC=C)c5)[C@@H](C)CC[C@H]4C(=O)N23)c1 -0.353
COc1ccc([Si](C)(C)[C@H]2[C@H](CCO)O[C@@]3(C(=O)N(Cc4ccc(N5CCCCC5=O)cc4)c4ccccc43)[C@@H]2C)cc1 -2.57
CCCNC(=O)[C@@]1(Sc2ccc(C)cc2)CC(=O)N(Cc2ccccc2Cl)[C@@H]1c1ccc(CO)cc1 -1.43
CO[C@H]1COC(=O)[C@H](CCSC)NC(=O)CC=C[C@@H](C)COC(=O)[C@@H](OCc2ccccc2)C=C[C@@H]1C -0.48
C[C@@H]1CC[C@H]2C(=O)N3[C@@H](CC[C@@H](C)[C@@H]3c3cccc(N4CCOCC4)c3)C(=O)N2[C@H]1c1cccc(N2CCOCC2)c1 -0.84
CO[C@]12C=C(Br)[C@@H](C[C@@H]1c1ccccc1)[C@@]1(CO1)C2=O 2
C=CCC(OC(C)=O)[C@@H]1[C@@H](N(Cc2ccc(-c3ccccc3)cc2)C(=O)c2ccc(C)cc2)c2cc(OCCCO)ccc2N1C(=O)c1ccc(-c2ccccc2)cc1 (stereo partly specified) -0.782
CC(=O)NCCCC[C@@H]1NC(=O)[C@@H]2C[C@H](C(=O)NCCCCCCN(C)C)[C@H](c3ccc(O)cc3)N2C1=O -1.19
O=C1c2ccccc2[C@](Cc2ccccc2I)(C(=O)NCc2ccccc2)[C@H](c2ccc(CO)cc2)N1Cc1ccccc1C(F)(F)F -0.487
